# PABP polyA inh = PABP poly(A) RNA binding inhibitors, primary screen, biochemical, fluorescence polarization, uHTS | Polyadenylate-binding protein 1 (Homo sapiens), P11940 | inhibition, % at 35 µM | 1% of 290,000 active;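 also: calls also rest on retests at 20 µM and on dose response follow-up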
# PABP1 MLLE inh = inhibitors of PABP1 MLLE–PAM2 peptide binding, primary screen, biochemical, fluorescence polarization, FITC-PAM2, GST-MLLE | inhibition, % at 20 µM | 0.36% of 360,000 active | AID 588489, 2011; in the data active = inhibition above about 35%, passing the limit was not always enough;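 also: plate controls were DMSO wells with GST-MLLE for no effect and wells lacking GST-MLLE protein for full effect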
# CRFBP-R2 block = antagonists of CRF-BP/CRF-R2 complex, primary screen, cell-based, HEK293, calcium dye fluorescence, uHTS; CRF-induced calcium fluorescence; 0.59% of 350,000 active; inhibition, % at 11.8 µM; AID 588475, 2011;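 active = inhibition of the ligand-induced calcium signal above about 50% at the single tested concentration, limit read from the data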
# PHOSPHO1 block = PubChem AID 1565 | Phosphoethanolamine/phosphocholine phosphatase (Homo sapiens), Q8TCT1 | recombinant PHOSPHO1, absorbance phosphatase assay | inhibition, % at 13.3 µM | 1.1% of 290,000 active; in the data active = inhibition above about 60%
# Target sequence (Q8TCT1 whole entry, looked up): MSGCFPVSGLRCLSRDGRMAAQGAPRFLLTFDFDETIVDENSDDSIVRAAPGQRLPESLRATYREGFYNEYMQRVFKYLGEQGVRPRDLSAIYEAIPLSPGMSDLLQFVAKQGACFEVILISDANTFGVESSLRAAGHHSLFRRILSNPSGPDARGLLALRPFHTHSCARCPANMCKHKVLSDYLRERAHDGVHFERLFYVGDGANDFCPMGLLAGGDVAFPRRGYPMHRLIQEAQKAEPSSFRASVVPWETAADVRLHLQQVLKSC
# eIF4H FP inh = human eIF4H binding inhibitors, primary screen, translation initiation inhibitor project, biochemical, uHTS, fluorescence polarization; Eukaryotic translation initiation factor 4H (Homo sapiens), Q15056; eIF4H fluorescence polarization binding assay; inhibition, % at 35 µM; 0.94% of 290,000 active; AID 2012, 2009;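 also: calls also rest on retests at 20 µM and on dose response follow-up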
# * = called active by the depositor; ? = inconclusive; . = not tested or not shown; + = active, no number. This is a sample that favours compounds with a hit; in the whole collection about 2.6% have one here. Unless noted, no rule for the calls is given here.
SMILES,PABP polyA inh,PABP1 MLLE inh,CRFBP-R2 block,PHOSPHO1 block,eIF4H FP inh
Cc1cc(/C=C2\C(=O)NC(=O)N(c3ccc(Br)cc3)C2=O)c(C)n1-c1cc(C(=O)O)cc(C(=O)O)c1,28.5,-7.9,10.1,37.1,46.5
CCc1ccc2nc(N3CCC(C(=O)N4CCC5(CC4)OCCO5)CC3)sc2c1,82.3*,-7.7,-18.1,-2.7,2.3*
Cc1ccc2[nH]c3c(c2c1)CN(C(=O)CN1C[C@H]2C[C@@H](C1)c1cccc(=O)n1C2)CC3,35.4*,15.8,7.9,29.1,69.3
Cc1cccc(N2C(=O)NC(=O)/C(=C/c3ccc(N4CCOCC4)cc3)C2=O)c1,1.3,-12.4,-15.4,-19.6,14.5
O=C1C2CC(CN3CCCCC23)C2CCCCN12 (centres undefined),.,-6.3,.,.,.
Cc1cccc(N2C(=O)NC(=O)/C(=C\c3ccc(N4CCOCC4)cc3)C2=O)c1,-10.9,-4.2,72.2*,16.0,24.5
O=C1NC(=O)N(c2ccccc2)C(=O)/C1=C\c1ccc2c3c(cccc13)CC2,-5.9,.,.,23.1,29.7
CN(C)c1ccc(NC(=O)CN2C(=O)CN=C(c3ccccc3)c3cc(Cl)ccc32)cc1,8.0,1.2,18.8,60.4*,-4.3
O=C(Cn1ncc2c3ccccc3n(Cc3cccc(Cl)c3)c2c1=O)N1CCC2(CC1)OCCO2,45.2*,-22.1,-53.7,15.8,73.0*
Brc1ccc2c(c1)CN(CC1CCCCC1)Cc1cnnn1-2,.,-13.0,.,.,.
CC(=O)Nc1cc(C(=O)N2CCC3(CC2)OCCO3)ccc1S(=O)(=O)c1ccc(C)cc1,3.2,3.2,98.1*,-4.6,0.3
Cc1c2cnn(CC(=O)N3CCC4(CC3)OCCO4)c(=O)c2c(C)n1Cc1cccc(Cl)c1,17.4,12.5,3.9,-30.8,-1.3
Cn1ccnc1P(=S)(c1nccn1C)c1nccn1C,3.9,11.4,12.1,27.7,-1.2
N[C@@H](Cc1c[nH]c2ccccc12)c1nnc(SCc2ccc(F)cc2)o1,4.2,-9.1,3.5,62.2*,7.7
C[N+]12CCC(CC1)C(C#N)(N1CCOCC1)C2 (centres undefined),33.9,-114.1,9.3,100.9*,-2.6
O=c1[nH]c(=O)n(-c2ccccc2)c(O)c1N=Nc1ccc(Br)cc1,85.3,-1.3,-7.6,15.4,2.1*
Cc1cc(/C=C2\C(=O)NC(=O)N(c3ccc(Cl)cc3)C2=O)c(C)n1-c1cccc(C(=O)O)c1,41.6*,-11.4,9.2,32.6,?
C=C(C)CSc1nnc([C@@H](N)Cc2c[nH]c3ccccc23)o1,3.3,-70.2,2.6,89.1*,-7.3
CCc1ccc(NC(=O)CN2CC(c3ccccc3)CC2=O)cc1 (centres undefined),3.4,7.2,0.5,21.9,-9.7
COc1cc2c(cc1O)C[C@H]1NCCc3cc4c(c-2c31)OCO4,2.0*,-6.1,8.7,57.4,64.4*
CN(C)c1ccc(/C=C2\C(=O)NC(=O)N(CCc3ccc(F)cc3)C2=O)cc1,50.5*,-116.1,-19.8,9.0,110.7*
Nc1ccc2c3c(cccc13)CC2,36.2*,92.8,4.4,15.5,70.0*
Cn1c(O)c(C(c2ccccn2)c2c(O)n(C)c(=S)n(C)c2=O)c(=O)n(C)c1=S,30.7,13.8,10.3,28.4,57.0*
CN(C)c1ccc(C(=O)N/N=C/C23CC[C@@H](O)CC2(O)CC[C@@H]2[C@@H]3CCC3(C)C(C4=CC(=O)OC4)CCC23O)cc1 (some centres undefined),-2.1,-4.7,54.4*,27.3,4.7
O=C(Cc1ccccc1F)N1CCN(CC(=O)N2CCCC2)CC1,.,4.1,8.7,.,.
SMILES,PABP polyA inh,PABP1 MLLE inh,CRFBP-R2 block,PHOSPHO1 block,eIF4H FP inh
Cc1ccc(/C=C2/C(=O)NC(=O)N(CCc3ccc(F)cc3)C2=O)o1,11.8*,-30.3,-44.3,17.9,?
COc1ccc(CC2NCC(O)C2OC(C)=O)cc1 (centres undefined),.,9.4,0.0,.,.
COc1ccc(CCNCC2CCCO2)cc1 (centres undefined),-1.8,5.5,4.4,13.0,-1.9
O=C(c1ccncc1)C12CN3CN(CN(C3)C1)C2,-8.6,0.1,4.2,-1.4,-4.1
O=C(O)c1cccc2c1NC(C(=O)O)C1CC(Sc3ccccc3[N+](=O)[O-])C(Cl)C21 (centres undefined),-6.0,33.6,32.9,62.1*,95.7
O=c1c2ccccc2nc(N2CCCC2)n1-c1ccc(Cl)cc1,-8.3,10.8,63.7*,4.4,-5.7
CN(C)CCN(C(=O)COc1ccc(Cl)cc1)c1nc2cc3c(cc2s1)OCO3,9.8,6.4,-19.1,62.9*,-3.0
Cn1ccnc1P(=S)(c1nccn1C)N1CCOCC1,-6.2,37.2*,3.7,76.1*,-11.4
CC(C)=CCSc1nnc([C@@H](N)Cc2c[nH]c3ccccc23)o1,6.9,-106.7,-7.9,3.5,-6.9
NCCc1ccc(S(N)(=O)=O)cc1,79.4*,-2.3,-6.3,0.6,+
Cn1c(O)c(C(c2ccncc2)c2c(O)n(C)c(=S)n(C)c2=O)c(=O)n(C)c1=S,10.5,-2.3,36.8,-6.0,-4.3
OCC1CO1 (centres undefined),.,6.6,-17.1,.,.
O=C1NC(=O)N(CCNc2ncc(C(F)(F)F)cc2Cl)C(=O)C1/C=N/OCc1c(F)cccc1Cl (centres undefined),-17.9,8.2,61.5*,19.2,-18.8
O=C(c1ccccc1F)N1CCC2(CC1)OCCO2,9.1,-7.8,-7.9,28.4,0.9
C[C@]12CCC3C(CC[C@H]4C[C@@H](O)CC[C@]34C)C1=CC[C@@H]2O (some centres undefined),.,16.7,-6.6,.,.
COCCN1C(=O)NC(=O)/C(=C\c2ccc(F)cc2)C1=O,-1.5,12.4,1.0,43.1,20.5
CCOC(=O)c1ccc(N=C(C)c2c(O)[nH]c(=O)[nH]c2=O)cc1,1.8,-5.7,1.6,23.7,-3.8
N#CCCn1cc(C(=O)NCc2ccccc2)c(-c2ccc3c(c2)OCCO3)n1,-0.7,6.8,-0.1,-5.2,1.7
CCOc1cccc(OCC)c2c(C)[n+](CC3CCCO3)c(C)c1-2 (centres undefined),?,23.0,15.2,95.4*,?
CC12CC[C@H]3[C@@H](CCC4(O)C[C@H](O)CCC34/C=N/NC(=O)c3ccc(O)cc3)C1(O)CCC2C1=CC(=O)OC1 (some centres undefined),3.6,-0.4,-7.0,8.1,2.3
CCN(C(C)=O)c1cccc(-c2ccnc3c(C#N)cnn23)c1,-0.8,.,.,31.7,11.6
Cc1cc(C)c(NC2=NCCS2)cc1C,.,-44.2,-24.6,.,.
N#CCCn1cc(C(=O)Nc2ccccc2Br)c(-c2ccc3c(c2)OCCO3)n1,119.8,-9.0,-14.5,-28.9,+
COc1ccc(CN2Cc3cc(N4CCOCC4)ccc3-n3nncc3C2)cc1,.,5.7,.,.,.
CC12C=CC(=O)C=C1CC(O)C1C2CCC2(C)C1CCC2(C)O (centres undefined),.,-4.3,-0.8,.,.

# Bioassay records as filed in PubChem.
